# According to PubChem BioAssay (Tox21):
# Values joined by “and” are separate entries in the source; they are usually repeats but may differ in a detail not shown here. Identical values can stand only once. The source holds several records for some structures; these can differ, active in one and inactive in another. Active and inactive are the calls of the source. A call without a number means that no potency is given here. Unless noted, calls come from the whole dose curve; as a rule, active = well fitted curve in the direction sought with a large enough effect in the repeat runs; inconclusive = weak or mixed curves; inactive = no such curve, though single readings can be large; an effect the other way counts as inactive or inconclusive.
# Columns and labels:
# [1] = qHTS assay to identify small molecule antagonists of the glucocorticoid receptor (GR) signaling pathway - cell viability counter screen (AID 720693); note: nearly all actives have a fitted effect of over 55% in size
# [2] = qHTS assay for identifying genotoxic compounds that show differential cytotoxicity against isogenic chicken DT40 cell lines with known DNA damage response pathways - wild type cell line (AID 743012); note: nearly all actives have a fitted effect of over 60% in size; note: potency is the fitted concentration of half-maximal effect
# Method in brief: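 Cytotoxicity in repair-proficient parental chicken DT40 cells serves as the comparator for Rad54/Ku70- and Rev3-deficient lines. Cells were exposed to compounds for 40 h at 37 C/5% CO2, and ATP-based luminescence (CellTiter-Glo) measured viability.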
# [3] = qHTS assay for identifying genotoxic compounds that show differential cytotoxicity against isogenic chicken DT40 cell lines with known DNA damage response pathways - Rev3 mutant cell line (AID 743014); note: nearly all actives have a fitted effect of over 55% in size; note: potency is the fitted concentration of half-maximal effect
# [4] = qHTS assay for identifying genotoxic compounds that show differential cytotoxicity against isogenic chicken DT40 cell lines with known DNA damage response pathways - Rad54/Ku70 mutant cell line (AID 743015); note: nearly all actives have a fitted effect of over 60% in size; note: potency is the fitted concentration of half-maximal effect
# [5] = qHTS assay to identify small molecule antagonists of the androgen receptor (AR) signaling pathway - cell viability counter screen (AID 743033; note: nearly all actives have a fitted effect of over 45% in size)
# [6] = qHTS assay to identify small molecule antagonists of the androgen receptor (AR) signaling pathway using the MDA cell line - cell viability counter screen (AID 743041; note: nearly all actives have a fitted effect of over 45% in size)
# Method in brief: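 Viability read by CellTiter-Fluor fluorescence in the same wells as the antagonist screen, added after 15.5 h of a 16 h, 37C exposure. Human breast carcinoma MDA-kb2 AR-luc cells, compounds co-dosed with agonist R1881.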
# [7] = qHTS assay to identify small molecule antagonists of the thyroid receptor (TR) signaling pathway - cell viability counter screen (AID 743064); note: nearly all actives have a fitted effect of over 50% in size; note: potency is the fitted concentration of half-maximal effect
# Method in brief: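 Fluorescence from CellTiter-Fluor, added after 23.5 h exposure at 37 °C, reported viability of GH3.TRE-Luc cells co-treated with compound and 1 nM T3. Measured in the same wells as the luciferase TR readout.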
# [8] = tested on: thyroid hormone receptor (rat, GH3 cells); test: qHTS assay to identify small molecule agonists of the thyroid receptor (TR) signaling pathway (AID 743066; calls by dose curve)
# [9] = target: Estrogen receptor (Homo sapiens) (UniProt P03372); test: qHTS assay to identify small molecule antagonists of the estrogen receptor alpha (ER-alpha) signaling pathway (AID 743069; active = well fitted curve in the direction sought with a large enough effect in the signal ratio in the repeat runs, not every such curve was filed as active; inconclusive = weak or mixed curves, or effect the other way; inactive = no such curve, though single readings can be large or run the other way; the % refers to the signal ratio; note: potency is the fitted concentration of half-maximal effect)
# Estrogen receptor (Homo sapiens), sequence (P03372 whole entry, looked up): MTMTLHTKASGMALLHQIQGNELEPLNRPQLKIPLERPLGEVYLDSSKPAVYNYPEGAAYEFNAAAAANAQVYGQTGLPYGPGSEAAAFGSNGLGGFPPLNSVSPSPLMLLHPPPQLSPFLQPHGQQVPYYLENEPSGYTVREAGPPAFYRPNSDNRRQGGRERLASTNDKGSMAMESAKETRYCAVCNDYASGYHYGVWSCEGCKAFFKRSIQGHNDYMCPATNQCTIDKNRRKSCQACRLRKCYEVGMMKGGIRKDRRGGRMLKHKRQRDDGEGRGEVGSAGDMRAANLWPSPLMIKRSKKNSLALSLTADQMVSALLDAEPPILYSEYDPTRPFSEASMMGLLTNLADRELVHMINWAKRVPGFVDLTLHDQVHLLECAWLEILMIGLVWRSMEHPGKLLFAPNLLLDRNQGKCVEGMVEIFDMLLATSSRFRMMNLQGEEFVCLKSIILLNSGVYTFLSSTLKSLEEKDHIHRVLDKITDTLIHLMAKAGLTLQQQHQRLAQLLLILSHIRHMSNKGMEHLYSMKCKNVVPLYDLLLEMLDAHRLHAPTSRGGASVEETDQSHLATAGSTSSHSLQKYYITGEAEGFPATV
# Method in brief: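 Antagonist mode: compounds in DMSO were co-added with 17beta-estradiol to ER-alpha-bla HEK293 cells (2% charcoal-stripped serum) and left 18 h at 37C. Reporter inhibition was measured as FRET fluorescence after 2 h LiveBLAzer substrate at room temperature.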
# [10] = qHTS assay to identify small molecule antagonists of the estrogen receptor alpha (ER-alpha) signaling pathway - cell viability counter screen (AID 743074; calls by dose curve;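 note: HEK293 cells carrying ER-alpha-UAS-bla reporter stimulated with 17beta-estradiol; nearly all actives have a fitted effect of over 45% in size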)
# [11] = target: Estrogen receptor (Homo sapiens) (UniProt P03372); test: qHTS assay to identify small molecule agonists of the estrogen receptor alpha (ER-alpha) signaling pathway (AID 743075; calls by dose curve;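 note: HEK293 GripTite cells with ER-alpha and UAS-driven beta-lactamase reporter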)
# [12] = target: Estrogen receptor (Homo sapiens) (UniProt P03372); test: qHTS assay to identify small molecule agonists of the estrogen receptor alpha (ER-alpha) signaling pathway using the BG1 cell line (AID 743079); note: nearly all actives have a fitted effect of over 20% in size; note: potency is the fitted concentration of half-maximal effect
# [13] = qHTS assay to identify small molecule antagonists of the estrogen receptor alpha (ER-alpha) signaling pathway using the BG1 cell line (AID 743080; calls by dose curve;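 note: BG1 cells stimulated with 17beta-estradiol alongside compound; nearly all actives have a fitted effect of over 25% in size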; note: potency is the fitted concentration of half-maximal effect)
# Method in brief: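 Readout is ONE-Glo luminescence, taken 30 min at room temperature after reagent addition, preceded by a CellTiter-Fluor viability read; BG1-Luc-4E2 cells had received compound and 17beta-estradiol for 21.5 h at 37 C.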
# [14] = qHTS assay to identify small molecule antagonists of the estrogen receptor alpha (ER-alpha) signaling pathway using the BG1 cell line - cell viability counter screen (AID 743081);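 note: compound given together with 17beta-estradiol as the ER stimulus; series mostly up to about 70 µM; nearly all actives have a fitted effect of over 45% in size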
# [15] = target: Aromatase (Homo sapiens) (UniProt P11511); test: qHTS assay to identify aromatase inhibitors (AID 743083); note: nearly all actives have a fitted effect of over 55% in size; note: potency is the fitted concentration of half-maximal effect
# Aromatase (Homo sapiens), sequence (P11511 whole entry, looked up): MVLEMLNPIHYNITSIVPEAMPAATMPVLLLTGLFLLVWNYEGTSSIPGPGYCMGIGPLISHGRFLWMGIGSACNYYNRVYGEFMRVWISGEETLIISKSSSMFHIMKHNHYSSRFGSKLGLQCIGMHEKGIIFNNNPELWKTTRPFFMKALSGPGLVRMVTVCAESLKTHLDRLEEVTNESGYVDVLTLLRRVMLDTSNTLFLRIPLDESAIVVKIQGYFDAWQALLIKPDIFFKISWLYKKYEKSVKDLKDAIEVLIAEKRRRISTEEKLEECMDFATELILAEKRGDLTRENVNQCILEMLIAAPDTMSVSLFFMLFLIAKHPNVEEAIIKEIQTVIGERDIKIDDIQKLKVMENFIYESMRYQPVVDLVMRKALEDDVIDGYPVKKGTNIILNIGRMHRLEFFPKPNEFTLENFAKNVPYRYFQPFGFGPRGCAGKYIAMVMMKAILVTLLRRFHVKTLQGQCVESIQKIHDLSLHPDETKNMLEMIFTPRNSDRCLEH
# [16] = qHTS assay to identify aromatase inhibitors - cell viability counter screen (AID 743084);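 note: cells stimulated with testosterone during compound exposure; nearly all actives have a fitted effect of over 55% in size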; note: potency is the fitted concentration of half-maximal effect
# [17] = qHTS assay to identify small molecule antagonists of the thyroid receptor (TR) signaling pathway (AID 743065)
# Method in brief: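 Antagonism measured as loss of luciferase signal in GH3 cells stably carrying a TRE-luciferase reporter, co-treated with compound and T3 (1 nM final) for 23.5 h at 37 C. Viability was read in the same well by CellTiter-Fluor.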
SMILES,Potency [1],Potency [2],Potency [3],Potency [4],Potency [5],Potency [6],Potency [7],Potency [8],Potency [9],Potency [10],Potency [11],Potency [12],Potency [13],Potency [14],Potency [15],Potency [16],Potency [17]
c1ccc(P(c2ccccc2)c2ccccc2)cc1,inactive,55.5 µM (active) and 61.1 µM (active),12.4 µM (active) and 61.1 µM (active),19.7 µM (active) and 54.5 µM (active),inactive,inactive,inactive,inactive,inactive,inactive,inactive,inactive,inactive,inactive,inactive,inactive,
CCCCN(CC)c1c([N+](=O)[O-])cc(C(F)(F)F)cc1[N+](=O)[O-],inactive,inactive,inactive,inactive,inactive,inactive,54.5 µM (active),inactive,,inactive,,,,inactive,inactive,inactive,
O=Cc1ccco1,inactive,inactive,inactive,inactive,inactive,inactive,inactive,inactive,,inactive,,,,inactive,inactive,inactive,
CCOC(=O)C(C)OC(=O)c1cc(Oc2ccc(C(F)(F)F)cc2Cl)ccc1[N+](=O)[O-] (stereo unspecified),inactive,24.3 µM (active),27.3 µM (active),21.7 µM (active),inactive,inactive,inactive,inactive,,inactive,inactive,,48.3 µM (active),inactive,inactive,inactive,
CCCCC(CC)COC(=O)Cl (stereo unspecified),inactive,inactive,inactive,inactive,inactive,inactive,inactive,inactive,inactive,inactive,inactive,inactive,inactive,inactive,inactive,inactive,
C=CCc1ccc2c(c1)OCO2,inactive,inactive,inactive,inactive,inactive,inactive,inactive,inactive,,inactive,,,,inactive,inactive,inactive,inactive
CCOCN(C(=O)CCl)c1c(C)cccc1CC,inactive,51.4 µM (active) and 17.2 µM (active),7.27 µM (active) and 6.11 µM (active),20.5 µM (active) and 7.7 µM (active),inactive,inactive,inactive,inactive,24.5 µM [inconclusive] (active),inactive,inactive,inactive,inactive,inactive,28.9 µM (active) and 54.5 µM (active),,
CN(C)c1ccc(C(=O)c2ccc(N(C)C)cc2)cc1,inactive,1.52 µM (active) and 1.37 µM (active),762 nM (active) and 969 nM (active),1.35 µM (active) and 1.37 µM (active),inactive,inactive,30.3 µM (active) and inactive,inactive,,inactive,,,,inactive,inactive,inactive,
Cc1cc(C)cc(C)c1,inactive,inactive,inactive,inactive,inactive,inactive,inactive,inactive,,inactive,,,,inactive,,,
Nc1ccc(Cl)c(Cl)c1,inactive,inactive,inactive,inactive,inactive,inactive,inactive,inactive,,inactive,,,,inactive,inactive,inactive,
O=C(O)C(F)(F)C(F)(F)C(F)(F)C(F)(F)C(F)(F)C(F)(F)C(F)(F)F,inactive,inactive,inactive,inactive,inactive,inactive,inactive,inactive,,inactive,,,,inactive,inactive,inactive,inactive
CCCCCCOC(=O)c1ccccc1C(=O)OCCCCCC,inactive,inactive and 30.6 µM (active),inactive,inactive,inactive,inactive,inactive,inactive,inactive,inactive,inactive,inactive,inactive,inactive,inactive,inactive,
Nc1ccc(-c2ccccc2)cc1,inactive,inactive and 54.5 µM (active),inactive and 54.5 µM (active),inactive and 30.6 µM (active),inactive,inactive,inactive,inactive,inactive,inactive,inactive,25 nM (active) and 10.9 µM (active),,inactive,inactive,inactive,
C1=Cc2cccc3cccc1c23,inactive,inactive,60.1 µM (active),inactive,inactive,inactive,inactive,inactive,,inactive,,,,inactive,inactive,inactive,inactive
O=C(CCl)c1ccccc1,inactive,inactive and 68.6 µM (active),54.5 µM (active),61.1 µM (active),inactive,inactive,inactive and 68.6 µM (active),inactive,,inactive,,,,inactive,inactive,inactive and 61.1 µM (active),
